# Measurements published in the supplement of paper PMC8728848.
# The sample as a whole holds a higher share of the strongest signals than the screen did.
# B1: MCL (Mus musculus), Q9Z2H6 (protein)
# chain: MWLEESQMKSKGTRHPQLIPCVFAVVSISFLSACFISTCLVTHHYFLRWTRGSVVKLSDYHTRVTCIREEPQPGATGGTWTCCPVSWRAFQSNCYFPLNDNQTWHESERNCSGMSSHLVTINTEAEQNFVTQLLDKRFSYFLGLADENVEGQWQWVDKTPFNPHTVFWEKGESNDFMEEDCVVLVHVHEKWVWNDFPCHFEVRRICKLPGITFNWKPSK
# Legend:
# Experiment in all cases: glycan array binding signal (z-score within array); higher = stronger binding
# Conditions in all cases: glycan notation: IUPAC condensed, linker removed
# [1] = target: Fuc(a1-2)[Gal(a1-3)]Gal(b1-4)Glc
# Method in brief: (§1)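 Negative Z-scores can be read as non-binding. The Z-score is calculated within each array and then averaged across arrays of one protein sequence at different concentrations or buffers and across linkers. Arrays, 3228 in all, were curated from the Consortium for Functional Glycomics database and kept only where the protein sequence was available.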
# [2] = target: Fuc(a1-2)[Gal(a1-3)]Gal(b1-4)[Fuc(a1-3)]GlcNAc
# Method in brief: as §1
# [3] = target: Fuc(a1-2)[GalNAc(a1-3)]Gal
# Method in brief: as §1
# [4] = target: Fuc(a1-2)[GalNAc(a1-3)]Gal(b1-3)GlcNAc
# Method in brief: as §1
# [5] = target: Fuc(a1-3)[Gal(b1-4)]GlcNAc(b1-2)Man(a1-6)[Gal(b1-4)GlcNAc(b1-2)Man(a1-3)]Man(b1-4)GlcNAc(b1-4)GlcNAc
# Method in brief: as §1
# [6] = target: Fuc(a1-3)[Gal(b1-4)]GlcNAc(b1-3)Gal(b1-3)[Fuc(a1-4)]GlcNAc
# Method in brief: as §1
# [7] = target: Fuc(a1-3)[Gal(b1-4)]GlcNAc6S
# Method in brief: as §1
# Fuc(b1-3)GlcNAc = target: Fuc(b1-3)GlcNAc
# Method in brief: as §1
# Gal(a1-3)Gal(b1-3)GlcNAc = target: Gal(a1-3)Gal(b1-3)GlcNAc
# Method in brief: as §1
# Gal(a1-3)Gal(b1-4)GlcNAc = target: Gal(a1-3)Gal(b1-4)GlcNAc
# Method in brief: as §1
# Gal(b1-2)Gal = target: Gal(b1-2)Gal
# Method in brief: as §1
# Gal(b1-3)Gal = target: Gal(b1-3)Gal
# Method in brief: as §1
# Gal(b1-3)GlcNAc = target: Gal(b1-3)GlcNAc
# Method in brief: as §1
# [8] = target: Gal(b1-3)GlcNAc(b1-2)Man(a1-3)[Gal(b1-3)GlcNAc(b1-2)Man(a1-6)]Man(b1-4)GlcNAc(b1-4)GlcNAc
# Method in brief: as §1
# [9] = target: Gal(b1-4)GlcNAc(b1-3)Gal(b1-4)Glc
# Method in brief: as §1
# [10] = target: Gal3S(b1-3)[Fuc(a1-4)]GlcNAc
# Method in brief: as §1
# Gal6S(b1-4)Glc = target: Gal6S(b1-4)Glc
# Method in brief: as §1
# GalNAc(a1-3)GalNAc = target: GalNAc(a1-3)GalNAc
# Method in brief: as §1
# GlcNAc(b1-3)GalNAc = target: GlcNAc(b1-3)GalNAc
# Method in brief: as §1
# [11] = target: GlcNAc(b1-3)[GlcNAc(b1-6)]Gal(b1-4)GlcNAc
# Method in brief: as §1
# [12] = target: GlcNAc(b1-6)Gal(b1-4)GlcNAc
# Method in brief: as §1
# [13] = target: Neu5Ac(a2-3)Gal(b1-3)GalNAc(b1-3)Gal(b1-4)GlcNAc
# Method in brief: as §1
# [14] = target: Neu5Ac(a2-3)Gal(b1-3)GlcNAc
# Method in brief: as §1
# [15] = target: Neu5Ac(a2-3)Gal(b1-3)GlcNAc(b1-3)Gal(b1-3)GlcNAc
# Method in brief: as §1
# [16] = target: Neu5Ac(a2-3)Gal(b1-3)[Fuc(a1-4)]GlcNAc(b1-3)Gal(b1-4)[Fuc(a1-3)]GlcNAc
# Method in brief: as §1
# [17] = target: Neu5Ac(a2-3)Gal(b1-3)[Neu5Ac(a2-3)Gal(b1-4)]GlcNAc
# Method in brief: as §1
# [18] = target: Neu5Ac(a2-3)Gal(b1-3)[Neu5Ac(a2-6)]GalNAc
# Method in brief: as §1
# [19] = target: Neu5Ac(a2-3)Gal(b1-4)GlcNAc6S
# Method in brief: as §1
# [20] = target: Neu5Ac(a2-3)Gal(b1-4)[Fuc(a1-3)]GlcNAc(b1-3)Gal
# Method in brief: as §1
# [21] = target: Neu5Ac(a2-3)Gal(b1-4)[Fuc(a1-3)]GlcNAc6S
# Method in brief: as §1
# [22] = target: Neu5Ac(a2-3)GalNAc(b1-4)GlcNAc
# Method in brief: as §1
# [23] = target: Neu5Ac(a2-6)Gal(b1-4)GlcNAc(b1-2)Man(a1-3)[GlcNAc(b1-2)Man(b1-4)GlcNAc(b1-2)Man(a1-6)]Man(b1-4)GlcNAc(b1-4)GlcNAc
# Method in brief: as §1
# [24] = target: Neu5Ac(a2-6)GalNAc(b1-4)GlcNAc
# Method in brief: as §1
# [25] = target: Neu5Gc(a2-3)Gal(b1-3)[Fuc(a1-4)]GlcNAc
# Method in brief: as §1
# [26] = target: Neu5Gc(b2-6)Gal(b1-4)GlcNAc
# Method in brief: as §1
binder,measurement,setting,value
B1,glycan array binding signal (z-score),[1],-0.321
same,glycan array binding signal (z-score),[2],0.241
same,glycan array binding signal (z-score),[3],-0.254
same,glycan array binding signal (z-score),[4],0.999
same,glycan array binding signal (z-score),[5],5.26
same,glycan array binding signal (z-score),[6],0.601
same,glycan array binding signal (z-score),[7],-0.78
same,glycan array binding signal (z-score),Fuc(b1-3)GlcNAc,-0.475
same,glycan array binding signal (z-score),Gal(a1-3)Gal(b1-3)GlcNAc,2.63
same,glycan array binding signal (z-score),Gal(a1-3)Gal(b1-4)GlcNAc,3.06
same,glycan array binding signal (z-score),Gal(b1-2)Gal,-0.362
same,glycan array binding signal (z-score),Gal(b1-3)Gal,-0.472
same,glycan array binding signal (z-score),Gal(b1-3)GlcNAc,0.168
same,glycan array binding signal (z-score),[8],-0.92
same,glycan array binding signal (z-score),[9],0.482
same,glycan array binding signal (z-score),[10],0.263
same,glycan array binding signal (z-score),Gal6S(b1-4)Glc,0.143
same,glycan array binding signal (z-score),GalNAc(a1-3)GalNAc,-0.708
same,glycan array binding signal (z-score),GlcNAc(b1-3)GalNAc,0.005
same,glycan array binding signal (z-score),[11],-0.357
same,glycan array binding signal (z-score),[12],-0.735
same,glycan array binding signal (z-score),[13],-0.471
same,glycan array binding signal (z-score),[14],0.527
same,glycan array binding signal (z-score),[15],0.595
same,glycan array binding signal (z-score),[16],-0.245
same,glycan array binding signal (z-score),[17],2.08
same,glycan array binding signal (z-score),[18],0.696
same,glycan array binding signal (z-score),[19],-0.011
same,glycan array binding signal (z-score),[20],-0.251
same,glycan array binding signal (z-score),[21],0.138
same,glycan array binding signal (z-score),[22],-1.14
same,glycan array binding signal (z-score),[23],2.17
same,glycan array binding signal (z-score),[24],-0.814
same,glycan array binding signal (z-score),[25],-0.827
same,glycan array binding signal (z-score),[26],0.767
